Inconclusive results are not listed. The source made the active and inactive calls. The calls were made as follows: active = hit-call score of the fitted dose curve at least 0.9, where 1 is the maximum; inconclusive = response in the unintended direction; inactive = score below 0.9.

Assay [1] addresses guinea pig Leukotriene D4 Receptor (LTD4), CYSLTR1 (gene 100135514) (UniProt Q2NNR5). Description: NVS_GPCR_gLTD4: NovaScreen (NVS) G Protein-Coupled Receptor Assay for guinea pig Leukotriene D4 Receptor (LTD4) (AID 2283248). The method in brief:
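Radioligand displacement on guinea pig lung membranes, 1 h incubation, filtration and scintillation counting; DMSO as negative control. Duplicate 25 uM primary screen, then singleton concentration-response up to 50 uM.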

Assay [2] addresses human Serotonin, 5-Hydroxytryptamine Receptor 5A (5HT5A), HTR5A (gene 3361) (UniProt P47898). The assay can be described thus: NVS_GPCR_h5HT5A: NovaScreen (NVS) G Protein-Coupled Receptor Assay for human Serotonin, 5-Hydroxytryptamine Receptor 5A (5HT5A) (AID 2283251). The method in brief:
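Cell-free radioligand displacement binding on HEK293-derived membrane protein, 1 h incubation, filter-based scintillation counting. Primary screen in duplicate at 25 uM, actives followed in concentration series; loss of signal fitted versus DMSO.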

In assay [3] the test system is bovine Angiotensin II Receptor Type 2 (AT2), gene 407157. The assay can be described thus: NVS_GPCR_bAT2: NovaScreen (NVS) G Protein-Coupled Receptor Assay for bovine Angiotensin II Receptor Type 2 (AT2) (AID 2283240). The gist of the method:
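Radioligand displacement on bovine cerebellar membranes, 1 hour incubation, filter-based scintillation counting; loss of signal vs DMSO. Duplicate single-point screen at 25 uM, then concentration-response to 50 uM maximum.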

In assay [4] the target is human Serotonin, 5-Hydroxytryptamine Receptor 6 (5HT6), HTR6 (gene 3362) (UniProt P50406). Description: NVS_GPCR_h5HT6: NovaScreen (NVS) G Protein-Coupled Receptor Assay for human Serotonin, 5-Hydroxytryptamine Receptor 6 (5HT6) (AID 2283253). The method in brief: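 Radioligand binding to 5HT6 in HEK293-derived membranes, cell-free, 1 h after dosing; bound ligand measured by filter-based scintillation counting. Primary screen in duplicate at 25 uM; actives retested in concentration series.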

Assay [5] deals with human Adenosine A1 Receptor (AdoRA1), ADORA1 (gene 134) (UniProt P30542). Description: NVS_GPCR_hAdoRA1: NovaScreen (NVS) G Protein-Coupled Receptor Assay for human Adenosine A1 Receptor (AdoRA1) (AID 2283254). The method in brief:
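Radioligand binding was run on human cortical membranes, cell-free, with filter-based scintillation counting 1 h after dosing. The primary screen was duplicate at 25 uM, followed by concentration series. Signal loss versus DMSO was fitted positive-direction.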

Assay [6] deals with human Serotonin, 5-Hydroxytryptamine Receptor 7 (5HT7), HTR7 (gene 3363) (UniProt P34969). The assay can be described thus: NVS_GPCR_h5HT7: NovaScreen (NVS) G Protein-Coupled Receptor Assay for human Serotonin, 5-Hydroxytryptamine Receptor 7 (5HT7) (AID 2283255).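 Also: hits reduce specific radioligand binding relative to DMSO.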 The gist of the method:
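Radioligand displacement on membranes from CHO cells expressing human 5HT7, 1 h incubation, filter-based scintillation counting. Primary screen used a single 25 uM concentration in duplicate; actives were followed up in concentration series.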

The target of assay [7] is human Adenosine A2a Receptor (AdoRA2a), ADORA2A (gene 135) (UniProt P29274). Description: NVS_GPCR_hAdoRA2a: NovaScreen (NVS) G Protein-Coupled Receptor Assay for human Adenosine A2a Receptor (AdoRA2a) (AID 2283256). The method in brief: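 Radioligand displacement on HEK293-derived membrane protein, cell-free; filter-based scintillation counting 1.5 hours after dosing, loss of signal vs DMSO. Single-point duplicate screen at 25 uM, actives retested in concentration series.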

In assay [8] the test system is guinea pig Muscarinic, Peripheral (Mperiperal) Receptor, Non-selective Binding, gene 100379235. Description: NVS_GPCR_gMPeripheral_NonSelective: NovaScreen (NVS) G Protein-Coupled Receptor Assay for guinea pig Muscarinic, Peripheral (Mperiperal) Receptor, Non-selective Binding (AID 2283250). The gist of the method:
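Guinea pig bladder membranes, radioligand binding read 1 h after dosing by filter scintillation counting; loss of signal vs DMSO. Primary duplicate screen at 25 uM, then concentration-response up to 50 uM.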

Assay [9] deals with human Serotonin, 5-Hydroxytryptamine Receptor 2A (5HT2A), HTR2A (gene 3356) (UniProt P28223). Description: NVS_GPCR_h5HT2A: NovaScreen (NVS) G Protein-Coupled Receptor Assay for human Serotonin, 5-Hydroxytryptamine Receptor 2A (5HT2A) (AID 2283249). The gist of the method:
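Human cortex membranes, cell-free radioligand binding; filter-based scintillation read 1.5 h after dosing. Duplicate screen at 25 uM first; displacement of specific binding (loss of signal) versus DMSO.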

The target of assay [10] is Adenosine receptor A1 (Bos taurus) (UniProt P28190). The assay can be described thus: NVS_GPCR_bAdoR_NonSelective: NovaScreen (NVS) G Protein-Coupled Receptor Assay for bovine Adenosine Receptor (AdoR), Non-selective Binding (AID 2283244). The gist of the method:
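Bovine striatal membranes, radioligand displacement binding, 1 h after dosing, filter-based scintillation counting. Screened in duplicate at 25 uM, then concentration-response up to 50 uM; loss of specific binding relative to DMSO.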

The subject of assay [11] is guinea pig Leukotriene B4 Receptor (LTB4), gene 100379538. The assay can be described thus: NVS_GPCR_gLTB4: NovaScreen (NVS) G Protein-Coupled Receptor Assay for guinea pig Leukotriene B4 Receptor (LTB4) (AID 2283247). The gist of the method:
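Radioligand displacement on guinea pig spleen membranes, filter-based scintillation counting 2 h after dosing. Primary duplicate single point at 25 uM; hits over threshold (e.g. 30% inhibition) run in concentration-response up to 50 uM, DMSO baseline.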

For assay [12], the target named is bovine Dopamine Receptor (DR), Non-selective Binding, DRD1 (gene 281125) (UniProt Q95136). The assay can be described thus: NVS_GPCR_bDR_NonSelective: NovaScreen (NVS) G Protein-Coupled Receptor Assay for bovine Dopamine Receptor (DR), Non-selective Binding (AID 2283241). The gist of the method: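 Bovine striatal membranes; radioligand displacement read by filtration and scintillation counting 1 h after dosing, loss of signal vs DMSO. Screened in duplicate at 25 uM, then concentration-response for hits.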

The subject of assay [13] is bovine Histamine 1 Receptor (H1), gene 281231. The assay can be described thus: NVS_GPCR_bH1: NovaScreen (NVS) G Protein-Coupled Receptor Assay for bovine Histamine 1 Receptor (H1) (AID 2283246). The gist of the method: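 Radioligand displacement on bovine cerebellar membranes, 1 h after dosing, filter-based scintillation read-out; loss of signal vs DMSO. Duplicate single-concentration screen at 25 uM, then concentration-response up to 50 uM for hits.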

The target of assay [14] is guinea pig Opioid, Kappa 1 Receptor (OpiateK), OPRK1 (gene 100135587) (UniProt P41144). Description: NVS_GPCR_gOpiateK: NovaScreen (NVS) G Protein-Coupled Receptor Assay for guinea pig Opioid, Kappa 1 Receptor (OpiateK) (AID 2283252).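 Also: radioligand displacement from kappa opioid receptor in guinea pig cerebellar membranes; active means reduced radioligand binding relative to DMSO.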 The method in brief:
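Guinea pig cerebellar membranes were incubated with a radioligand for 2 h after compound addition; bound radioactivity was read by filter-based scintillation counting. Loss of specific binding relative to DMSO baseline defined activity; primary screen at 25 uM in duplicate.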

The nature of assay [15]: NVS_GPCR_bNPY_NonSelective: NovaScreen (NVS) G Protein-Coupled Receptor Assay for bovine Neuropeptide Y (NPY) Receptor, Non-selective Binding (AID 2283245). The gist of the method:
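Bovine hippocampal membranes incubated 1 hour with radioligand and test chemical. Bound ligand measured by filter-based scintillation counting. Single-concentration screen at 25 uM in duplicate, then concentration-response up to 50 uM.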

Sequence of human Serotonin, 5-Hydroxytryptamine Receptor 5A (5HT5A), HTR5A (gene 3361) (P47898 whole entry, looked up): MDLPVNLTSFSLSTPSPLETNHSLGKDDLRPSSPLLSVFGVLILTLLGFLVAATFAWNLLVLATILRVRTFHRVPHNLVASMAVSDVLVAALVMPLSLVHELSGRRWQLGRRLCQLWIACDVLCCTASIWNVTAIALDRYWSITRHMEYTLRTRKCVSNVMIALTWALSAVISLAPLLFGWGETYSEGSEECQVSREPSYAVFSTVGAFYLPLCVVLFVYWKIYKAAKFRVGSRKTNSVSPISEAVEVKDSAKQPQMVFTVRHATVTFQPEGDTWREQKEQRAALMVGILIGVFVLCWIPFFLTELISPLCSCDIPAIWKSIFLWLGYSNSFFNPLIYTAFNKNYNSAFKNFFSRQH
Sequence of human Adenosine A1 Receptor (AdoRA1), ADORA1 (gene 134) (P30542 whole entry, looked up): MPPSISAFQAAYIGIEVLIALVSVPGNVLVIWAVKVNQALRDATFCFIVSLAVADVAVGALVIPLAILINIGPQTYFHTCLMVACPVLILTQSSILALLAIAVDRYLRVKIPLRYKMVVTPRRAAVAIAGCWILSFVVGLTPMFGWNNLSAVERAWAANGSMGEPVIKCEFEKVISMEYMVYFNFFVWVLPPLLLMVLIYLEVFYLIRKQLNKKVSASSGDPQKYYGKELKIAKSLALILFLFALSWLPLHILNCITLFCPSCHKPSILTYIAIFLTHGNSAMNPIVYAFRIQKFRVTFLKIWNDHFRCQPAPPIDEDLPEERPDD
Sequence of guinea pig Opioid, Kappa 1 Receptor (OpiateK), OPRK1 (gene 100135587) (P41144 whole entry, looked up): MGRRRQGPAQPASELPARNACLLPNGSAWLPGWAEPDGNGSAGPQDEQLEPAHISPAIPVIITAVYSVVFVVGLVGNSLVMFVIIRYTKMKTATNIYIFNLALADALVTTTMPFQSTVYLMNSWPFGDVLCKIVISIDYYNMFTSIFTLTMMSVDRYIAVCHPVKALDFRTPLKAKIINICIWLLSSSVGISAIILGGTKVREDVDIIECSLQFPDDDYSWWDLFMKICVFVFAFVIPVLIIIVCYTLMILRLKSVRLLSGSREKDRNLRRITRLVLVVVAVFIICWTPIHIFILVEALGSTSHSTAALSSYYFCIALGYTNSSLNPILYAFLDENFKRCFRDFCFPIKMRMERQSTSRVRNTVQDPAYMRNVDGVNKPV
Sequence of human Serotonin, 5-Hydroxytryptamine Receptor 6 (5HT6), HTR6 (gene 3362) (P50406 whole entry, looked up): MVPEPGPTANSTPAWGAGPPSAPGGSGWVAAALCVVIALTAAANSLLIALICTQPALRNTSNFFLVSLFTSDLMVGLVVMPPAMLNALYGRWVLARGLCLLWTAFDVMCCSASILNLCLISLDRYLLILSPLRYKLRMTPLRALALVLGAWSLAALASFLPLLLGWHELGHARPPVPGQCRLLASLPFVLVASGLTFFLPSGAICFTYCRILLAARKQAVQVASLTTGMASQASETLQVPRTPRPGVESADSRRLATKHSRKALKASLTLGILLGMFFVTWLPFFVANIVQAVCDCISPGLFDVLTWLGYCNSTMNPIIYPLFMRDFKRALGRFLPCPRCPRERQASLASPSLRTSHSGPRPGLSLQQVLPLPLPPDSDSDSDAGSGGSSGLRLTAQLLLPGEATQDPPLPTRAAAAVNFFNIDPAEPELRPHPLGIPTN
Sequence of human Serotonin, 5-Hydroxytryptamine Receptor 7 (5HT7), HTR7 (gene 3363) (P34969 whole entry, looked up): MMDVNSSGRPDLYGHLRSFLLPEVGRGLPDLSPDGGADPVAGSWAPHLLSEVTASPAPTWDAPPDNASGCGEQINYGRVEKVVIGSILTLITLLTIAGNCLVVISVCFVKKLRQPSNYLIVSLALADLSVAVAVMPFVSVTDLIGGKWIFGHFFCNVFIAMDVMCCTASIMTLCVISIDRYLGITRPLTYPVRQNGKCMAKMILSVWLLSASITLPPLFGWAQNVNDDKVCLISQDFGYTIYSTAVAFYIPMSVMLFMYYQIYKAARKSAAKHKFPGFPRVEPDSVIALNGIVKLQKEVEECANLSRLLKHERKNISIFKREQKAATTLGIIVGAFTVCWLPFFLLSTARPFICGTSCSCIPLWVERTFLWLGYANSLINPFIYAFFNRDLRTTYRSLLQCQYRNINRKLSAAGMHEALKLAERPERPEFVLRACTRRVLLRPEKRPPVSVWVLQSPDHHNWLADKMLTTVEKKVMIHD
Sequence of guinea pig Leukotriene D4 Receptor (LTD4), CYSLTR1 (gene 100135514) (Q2NNR5 whole entry, looked up): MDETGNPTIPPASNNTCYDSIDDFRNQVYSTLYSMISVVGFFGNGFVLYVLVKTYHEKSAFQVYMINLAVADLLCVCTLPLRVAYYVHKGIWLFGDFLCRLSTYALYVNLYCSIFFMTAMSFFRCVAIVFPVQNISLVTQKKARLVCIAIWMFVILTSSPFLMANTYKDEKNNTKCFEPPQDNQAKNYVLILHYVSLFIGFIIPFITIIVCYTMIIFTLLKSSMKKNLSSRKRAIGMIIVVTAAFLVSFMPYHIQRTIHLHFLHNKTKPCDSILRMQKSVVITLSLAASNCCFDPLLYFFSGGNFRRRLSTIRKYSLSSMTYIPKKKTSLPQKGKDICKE
Sequence of Adenosine receptor A1 (Bos taurus) (P28190 whole entry, looked up): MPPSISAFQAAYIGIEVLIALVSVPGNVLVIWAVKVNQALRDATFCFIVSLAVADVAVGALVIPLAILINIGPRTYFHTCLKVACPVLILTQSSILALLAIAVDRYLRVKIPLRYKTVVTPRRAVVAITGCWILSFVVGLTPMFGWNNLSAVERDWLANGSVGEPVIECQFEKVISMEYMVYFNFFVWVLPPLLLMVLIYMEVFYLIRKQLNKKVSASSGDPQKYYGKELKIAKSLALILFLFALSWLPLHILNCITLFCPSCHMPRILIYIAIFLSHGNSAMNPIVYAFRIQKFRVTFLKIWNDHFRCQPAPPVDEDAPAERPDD
Sequence of human Adenosine A2a Receptor (AdoRA2a), ADORA2A (gene 135) (P29274 whole entry, looked up): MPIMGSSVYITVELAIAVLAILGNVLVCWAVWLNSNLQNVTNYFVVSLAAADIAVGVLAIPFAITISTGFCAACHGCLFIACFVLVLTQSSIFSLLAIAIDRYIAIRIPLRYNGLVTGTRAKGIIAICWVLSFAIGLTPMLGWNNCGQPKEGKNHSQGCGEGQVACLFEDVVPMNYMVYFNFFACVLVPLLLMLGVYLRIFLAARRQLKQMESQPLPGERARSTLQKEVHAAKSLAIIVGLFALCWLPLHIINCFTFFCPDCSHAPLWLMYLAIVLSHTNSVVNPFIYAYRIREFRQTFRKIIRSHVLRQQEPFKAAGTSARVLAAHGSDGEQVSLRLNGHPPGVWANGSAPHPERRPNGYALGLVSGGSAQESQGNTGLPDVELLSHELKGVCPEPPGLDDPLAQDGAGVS
Sequence of human Serotonin, 5-Hydroxytryptamine Receptor 2A (5HT2A), HTR2A (gene 3356) (P28223 whole entry, looked up): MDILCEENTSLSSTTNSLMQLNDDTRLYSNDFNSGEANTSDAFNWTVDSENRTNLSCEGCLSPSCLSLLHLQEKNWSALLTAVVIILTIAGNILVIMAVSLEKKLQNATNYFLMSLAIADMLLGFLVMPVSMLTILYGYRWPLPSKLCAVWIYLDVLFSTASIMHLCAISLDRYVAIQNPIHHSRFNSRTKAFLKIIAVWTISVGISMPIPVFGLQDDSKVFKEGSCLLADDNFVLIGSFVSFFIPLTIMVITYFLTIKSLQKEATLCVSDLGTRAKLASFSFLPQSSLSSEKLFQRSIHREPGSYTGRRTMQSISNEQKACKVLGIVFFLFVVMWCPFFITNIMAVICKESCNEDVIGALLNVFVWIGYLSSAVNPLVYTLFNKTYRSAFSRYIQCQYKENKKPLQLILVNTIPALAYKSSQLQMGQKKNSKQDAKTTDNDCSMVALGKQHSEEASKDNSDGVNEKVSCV
Sequence of bovine Dopamine Receptor (DR), Non-selective Binding, DRD1 (gene 281125) (Q95136 whole entry, looked up): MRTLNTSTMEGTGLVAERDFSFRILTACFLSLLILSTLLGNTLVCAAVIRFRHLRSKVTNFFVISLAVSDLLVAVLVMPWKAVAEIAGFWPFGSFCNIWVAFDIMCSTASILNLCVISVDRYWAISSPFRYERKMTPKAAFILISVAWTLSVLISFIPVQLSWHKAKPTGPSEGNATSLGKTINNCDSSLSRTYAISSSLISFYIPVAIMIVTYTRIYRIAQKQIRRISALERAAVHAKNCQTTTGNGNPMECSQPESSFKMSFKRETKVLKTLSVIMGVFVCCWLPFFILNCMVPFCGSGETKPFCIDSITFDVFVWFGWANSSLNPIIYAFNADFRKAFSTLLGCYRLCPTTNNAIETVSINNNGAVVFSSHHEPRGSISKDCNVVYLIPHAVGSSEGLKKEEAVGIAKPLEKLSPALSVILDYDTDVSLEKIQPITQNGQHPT

Turning to `CC(C)(C)c1csc(-c2cc3cc(OCc4ccccc4CC(=O)O)ccc3o2)n1`, the AC50 in assay [1] was 0.0125 µM (active). In addition, the compound was called inactive in assay [2].

For the compound `O=C(O)Cn1c(=O)n(Cc2ccc(Br)cc2F)c(=O)c2ccc(Cl)cc21`, the compound was called inactive in assay [3].

For the compound `Cc1cc(F)ccc1-c1cc(N2CC[C@@H](O)[C@H]2CO)ncc1N(C)C(=O)C(C)(C)c1cc(C(F)(F)F)cc(C(F)(F)F)c1`, in [1], the call was inactive. Besides, the AC50 is 7.83 µM (active) in [2]; 11.7 µM (active) in [4]; 20.4 µM (active) in [5]; 2.69 µM (active) in assay [6]; 20.4 µM (active) in [7].

For the compound `Cc1cc2c(cc1C(F)(F)F)N(C(=O)Nc1ccc(Oc3cccnc3C)nc1)CC2`, the call in assay [8] and in [6] was inactive. Also, the AC50 in assay [2] was 4.76 µM (active); in assay [4], 2.91 µM (active).

For the compound `CN1C(=O)N(c2ccccc2Br)Cc2cnc(Nc3ccc4c(c3)OCC(CO)O4)nc21` (stereo not drawn), the result in assay [2] and in assay [6] was inactive.

As for `OC12N=C(c3ccccc3)SC1Cc1cc(Cl)ccc12` (stereo not drawn), in [9], the call was inactive.

With `CCCCCCCCCC(=O)O`, the compound was called inactive in [10], in assay [11], in assay [5], in assay [6] and in [7].

For `COc1cccc([C@H](O)C2CCN(CCc3ccc(F)cc3)CC2)c1OC`, the AC50 in assay [12] is 5.96 µM (active); in assay [13], 5.41 µM (active); in assay [14], 12.1 µM (active); in assay [6] it was 0.395 µM (active). Besides, in assay [5], the compound was called inactive.

Regarding `NCc1cccc(C2CCN(C(=O)c3ccc(C#Cc4ccccc4F)o3)CC2)c1`, the AC50 in assay [15] is 25 µM (active); in assay [8] it was 9.09 µM (active); in [2], 18.4 µM (active); in assay [14], 25 µM (active); in [4], 8.69 µM (active); in [5] it was 15.8 µM (active). Besides, in [6], the AC50 is 6.87 µM (active).

In the case of `CC1(C)NC(=O)N(c2ccc([N+](=O)[O-])c(C(F)(F)F)c2)C1=O`, the AC50 in [10] was 9.79 µM (active).

On to `Cc1oc2c(NC(=O)c3c(Cl)cccc3Cl)cccc2c1C(C)(C)O`, for which, in [13], the AC50 was 25 µM (active). In addition, in [5], the result was inactive.

With `CCCCCCCCCCCC[N+](C)(C)C`, the compound was called inactive in assay [15]. The values for the AC50 in [9], in assay [8] and in [6] were 4.04 µM (active), 4.49 µM (active) and 17.3 µM (active), respectively.

For `c1ccc(C[n+]2cccc3ccccc32)cc1`, the figures for the AC50 in [8] and in assay [14] were 8.25 µM (active) and 11.8 µM (active), respectively.

`CN(C[C@@H](CC[N+]12CCC(C3CCCCC3)(CC1)CC2)c1ccc(Cl)c(Cl)c1)C(=O)c1cc(C(F)(F)F)cc(C(F)(F)F)c1`: the AC50 in assay [3] is 36.7 µM (active); in assay [11], 0.166 µM (active); in assay [4] it was 10.5 µM (active); in [5], 16.7 µM (active); in assay [6], 1.53 µM (active).

Turning to `CCCCCCCC[Si](OCC)(OCC)OCC`, the call in assay [14] was inactive.

For orientation: AC50 means the concentration giving half of the maximal activity seen.
